From PubChem BioAssay (NCI)
This is part of a sample that, as a whole, favours compounds with a hit. Of some 79,000 tested, about 15% had one in any assay. Active and inactive are the calls of the source. Rule as the data show it: active = growth inhibition above about 70%; inactive = the rest.

Experiments:
[1] = NCI Yeast Anticancer Drug Screen. Data for the rad50 strain (AID 155);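 also: 0% = growth of vehicle-only cultures of the same strain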; details: S. cerevisiae rad50 strain growth inhibition, active compounds read high
Procedure, shortened: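 Growth of the mutant yeast was measured after compound exposure and referenced to vehicle-treated cultures.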

[2] = NCI Yeast Anticancer Drug Screen. Data for the mec2-1 strain (AID 157); details: S. cerevisiae mec2-1 strain, active compounds read high
Procedure, shortened: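 Strain: mec2-1 (DNA repair/cell cycle alteration). Compound exposure, then growth measured; inhibition expressed relative to vehicle.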

[3] = NCI Yeast Anticancer Drug Screen. Data for the sgs1 mgt1 strain (AID 161);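 also: 0% = growth of cultures given vehicle only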; details: S. cerevisiae sgs1 mgt1 strain, active compounds read high
Procedure, shortened: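 Test agents were incubated with a DNA-repair-mutant yeast strain. Growth was then read and compared against vehicle-treated controls.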

[4] = NCI Yeast Anticancer Drug Screen. Data for the cln2 rad14 strain (AID 165);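 also: 0% = growth equal to vehicle treated cultures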; details: S. cerevisiae cln2 rad14 strain, active compounds read high
Procedure, shortened: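 Compounds are applied to the cln2 rad14 yeast strain, and growth is then compared with that of vehicle-treated cultures to give inhibition.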

[5] = NCI Yeast Anticancer Drug Screen. Data for the bub3 strain (AID 167); details: S. cerevisiae bub3 mutant strain, active compounds read high
Procedure, shortened: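 Whole-cell yeast assay. The mutant strain was incubated with compounds, and growth inhibition was determined by comparison with vehicle-treated cells.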

[6] = NCI Yeast Anticancer Drug Screen. Data for the mlh1 rad18 strain (AID 175); details: S. cerevisiae mlh1 rad18 strain growth inhibition, active compounds read high
Procedure, shortened: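 Read-out is yeast growth inhibition, calculated against vehicle-only controls. The compound was applied to a strain engineered with DNA damage repair alterations.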

[7] = at 5.0 µM (retest, dose inferred, filed as 0.5)
[8] = at 50.0 µM (retest, dose inferred, filed as 5.0)

Measured: growth inhibition

C[C@H]1CC(=O)[C@@]2(O)C#C/C=C\C#C[C@@H]3Nc4c(cc(O)c5c4C(=O)c4ccccc4C5=O)[C@]24O[C@]314
active: [1]; at 50.0 µM unless noted 78% | [2]; at 50.0 µM unless noted 82% | [3]; at 50.0 µM unless noted 85.2% | [4]; at 50.0 µM unless noted 86.9% | [5]; at 50.0 µM unless noted 85.8%

COC1=C2CC(C)CC(OC)C(O)C(C)/C=C(\C)C(OC(N)=O)C(OC)/C=C\C=C(/C)C(=O)NC(=C(/C=N/N3CCCCC3)C1=O)C2=O (stereo unspecified)
inactive: [1]; at 50.0 µM unless noted 17.4% | [2]; at 50.0 µM unless noted 10.3% | [3]; at 50.0 µM unless noted -13.9% | [4]; at 50.0 µM unless noted -15.7% | [5]; at 50.0 µM unless noted -12.8%

CN(C)c1ccc(/C=C\C(=O)c2ccccc2)cc1
inactive: [1]; [7] 7% | [1]; [8] 57% | [2]; [7] 1% | [2]; [8] 28% | [3]; [7] 6% | [4]; [7] 13% | [4]; [8] 15% | [5]; [7] 8% | [6]; [7] 32% | [6]; [8] 53%
active: [3]; [8] 75% | [5]; [8] 77%

Nc1nc(Cl)c(C=O)c(NCC2(CO)CC(CCc3ccccc3)C2)n1 (stereo unspecified)
inactive: [1]; at 50.0 µM unless noted 15.4% | [2]; at 50.0 µM unless noted 9.95% | [3]; at 50.0 µM unless noted -32.8% | [4]; at 50.0 µM unless noted -2.2% | [5]; at 50.0 µM unless noted -22%

COc1c(OC(C)=O)c(OC(C)=O)cc2c1-c1ccc(SC)c(=O)cc1C(NC(C)=O)CC2 (stereo unspecified)
inactive: [1]; at 50.0 µM unless noted 23.2% | [2]; at 50.0 µM unless noted 3.5% | [3]; at 50.0 µM unless noted -28.8% | [4]; at 50.0 µM unless noted -24.6% | [5]; at 50.0 µM unless noted -33.8%

CCc1nc(Cl)nc(Cl)c1Cl
inactive: [1]; at 50.0 µM unless noted -9.1% | [2]; at 50.0 µM unless noted -17.1% | [3]; at 50.0 µM unless noted -18.2% | [4]; at 50.0 µM unless noted 0.2% | [5]; at 50.0 µM unless noted -8.5%

C/C(N=NC(=S)N1CC2CCC(CC2)C1)=C1\C=CC=CN1O
inactive: [4]; at 50.0 µM unless noted 69.5%
active: [1]; at 50.0 µM unless noted 80.3% | [2]; at 50.0 µM unless noted 85.7% | [3]; at 50.0 µM unless noted 82.2% | [5]; at 50.0 µM unless noted 78%

N#CC(c1ccccc1)c1cccc2ccccc12 (stereo unspecified)
inactive: [1]; [7] 5% | [1]; [8] 68% | [2]; [7] 3% | [2]; [8] 35% | [3]; [7] 1% | [4]; [7] -4% | [4]; [8] -4% | [5]; [7] 7% | [5]; [8] 59% | [6]; [7] -25% | [6]; [8] 56%
active: [3]; [8] 74%

CCOC(=O)C(=O)Nc1cc(C)no1
inactive: [1]; at 50.0 µM unless noted 4.95% | [2]; at 50.0 µM unless noted 9.85% | [3]; at 50.0 µM unless noted -6.6% | [4]; at 50.0 µM unless noted -25.6% | [5]; at 50.0 µM unless noted -25.1% | [6]; at 50.0 µM unless noted -2%

COC(=O)C(Br)C(CCCN1C(=O)c2ccccc2C1=O)OC (stereo unspecified)
inactive: [1]; at 50.0 µM unless noted 27.5% | [2]; at 50.0 µM unless noted 7.55% | [3]; at 50.0 µM unless noted 45.9% | [4]; at 50.0 µM unless noted 8.5% | [5]; at 50.0 µM unless noted 39.9% | [6]; at 50.0 µM unless noted 19.1%
